Values joined by “and” are separate entries in the source; they are usually repeats but may differ in a detail not shown here. Identical values can stand only once. Compounds without any hit were thinned out: in the full panel of roughly 79,000, 15% have a hit. Values without a mark were called inactive. Active and inactive are the calls of the source. Rule as the data show it: active = growth inhibition above about 70%; inactive = the rest.
experiment: NCI Yeast Anticancer Drug Screen. Data for the cln2 rad14 strain (AID 165);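 also: 0% = growth equal to vehicle treated cultures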; settings: S. cerevisiae cln2 rad14 strain, at 5.0 µM (retest, dose inferred, filed as 0.5), stronger effect = higher value
Procedure: Growth inhibition of yeast strains with defined genetic alterations is measured as a screen for potential anti-cancer activity. Selected strains with alterations in DNA damage repair or cell cycle control were exposed to compounds and growth inhibition was measured relative to vehicle treated controls. The strain used in this assay is cln2 rad14

| SMILES | growth inhibition [%] |
| --- | --- |
| NN1CCOC(c2ccccc2)C1 (stereo not given) | 0 |

same assay, conditions: S. cerevisiae cln2 rad14 strain, at 50.0 µM (retest, dose inferred, filed as 5.0), stronger effect = higher value

| SMILES | growth inhibition [%] |
| --- | --- |
| NN1CCOC(c2ccccc2)C1 (stereo not given) | 4 |

same assay, conditions: S. cerevisiae cln2 rad14 strain, stronger effect = higher value; at 50.0 µM unless noted

| SMILES | growth inhibition |
| --- | --- |
| CC(=O)N(C(=O)CC(=O)NNCc1ccccc1Cl)c1ccc(Cl)cc1 | -11.4% |
| Cc1ccc(N=Nc2ccc(C)cc2NC(=O)c2cccc3ccccc23)cc1 | -90.5% |
| Cc1cc(OCC(=O)O)cc(C)c1C | -18.6% |
| Nc1nc(N)c2ncn(Cc3ccccc3)c2n1 | -14.1% |
| CNc1cc([N+](=O)[O-])ccc1Br | -2.95% |
| CN1OC(=O)OC(C)(c2ccccc2)C1=O (stereo not given) | 0.25% |
| COC(=O)CCC(C)C1CCC2(C)C3=C(C(=O)CC12C)C1(C)CCC(O)C(C)(C)C1=C(O)C3 (stereo not given) | 79.9% (active) |
| CCOC(=O)Cc1nc2nn(Cc3ccccc3)cc2c(=O)[nH]1 | 0.65% |
| O=C(/C(Cl)=N/O)c1ccc(O)c(O)c1 | 24.6% |
| CCOC(=O)c1ccc(Cn2c(C)cc(=O)n(Cc3ccc(C(=O)OCC)cc3)c2=O)cc1 | -27.6% |
| CN(C)c1cccc2ccccc12 | -24.3% |
| COc1ccc(C2OC3=C(Nc4cc(C)c(C)cc4N3)C2=O)cc1 (stereo not given) | -1.35% |
| CC(=O)C(C(C)=O)=C1CCCC(O)O1 (stereo not given) | 5.7% |
| CCN(c1ccccc1)S(=O)(=O)C(C)S(=O)(=O)N(CC)c1ccccc1 | -19.8% |
| COC(=O)c1ccc(N=NN(C)CN=[N+]=[N-])cc1 | -21.3% |
| Cc1cccc[n+]1C | -19.2% |
| c1cc(-c2cnc(-c3ccc4c(c3)CCCO4)o2)ccn1 | 17.9% |
| CCC(=O)c1ccc(OC)cc1OC | -2.05% |
| CCOC(OCC)C1(C)CC=CCC1 (stereo not given) | -3.4% |

| SMILES | growth inhibition |
| --- | --- |
| O=C(NNC(=O)c1ccc(Cl)c(Cl)c1)c1ccccc1 | -7.95% |
| COc1ccc2oc3c(OC)c(OC)c(OC)cc3c(=O)c2c1 | 6% |
| CCN(CC)CCNC(=O)c1cc(N2CCOCC2)ccn1 | 1.05% |
| Cc1ccc(N[P+](c2ccccc2)(c2ccccc2)c2ccccc2)cc1.[Cl][Fe]([Cl])([Cl])[Cl] | -8.4% |
| CCOc1ccc(F)cc1 | 22.6% |
| Nc1ncnc2c1nc(Cl)n2C1OC2COP(=O)(O)OC2C1O (stereo not given) | -9.25% and -40.8% |
| CCCCCCCCC(=O)NCCOC | -20.8% |
| CC(=O)N(CCC(C)C)CCC(C)C | 14.3% |
| O=C1C=CC=C/C1=C1/SC(c2ccccc2)=C(O)N1c1ccccc1 | -17.3% |
| O=C(CCCCl)N1CCCCCC1 | -37% |
| c1ccc(CSCc2cnc[nH]2)cc1 | 14.8% |
| CCN(CC)CCNc1ccc2ncn3c4cc(=O)ccc4c(O)c1c23 | 7.9% |
| CC(=O)OCC1OC(OC(C)=O)C(OC(C)=O)C(OC(C)=O)C1OC(C)=O (stereo not given) | -30.9% and 11.5% |
| O=c1cc(N2CCOCC2)n2ccccc2n1 | -20.6% |
| COc1c(OC2OC(CO)C(O)C(O)C2O)cc2c(c1OC)-c1ccc(OC)c(=O)cc1[C@@H](NC(C)=O)CC2 (stereo not given in full) | 3.65% |
| COc1ccc(OC)c2[nH]c(=O)c(C)nc12 | -4.85% |
| C=C1c2nc3ccccc3n2C=C(c2ccccc2)N1c1ccc(OC)cc1 | -5.85% |
| c1ccc(NN(Cc2cnccn2)c2ccccc2)cc1 | -29.9% |
| Nc1c(Br)cc(Br)cc1C(=O)O | 17.1% |
